# The list is not random: actives were taken first. Their share in the collection is about 21%.
# ClpP mod: qHTS Assay for Activators of ClpP | 1.9% of 340,000 active | purified B. subtilis ClpP, FRET peptide cleavage, 20 min | Potency, µM (series often up to 57.5 µM), inactives show at the highest dose activity change, negative = active | AID 651965, 2013 | ATP-dependent Clp protease proteolytic subunit (Bacillus subtilis (strain 168)), P80244; active = well fitted falling curve with a large enough effect; inconclusive = small, poorly fitted or top-dose-only effect; inactive = no such curve, though single readings can be large or run the other way; note: potency is the fitted concentration of half-maximal effect; the source files actives as falling curves though it sought activators and does not explain the sign; nearly all actives have a fitted effect of over 65% in size
# Target sequence (P80244 whole entry, looked up): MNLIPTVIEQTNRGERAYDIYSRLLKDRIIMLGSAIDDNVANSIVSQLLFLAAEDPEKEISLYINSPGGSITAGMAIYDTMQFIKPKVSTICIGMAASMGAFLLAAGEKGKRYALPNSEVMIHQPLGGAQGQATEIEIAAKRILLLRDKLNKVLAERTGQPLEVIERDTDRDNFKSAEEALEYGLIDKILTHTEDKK
#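 FRET quenching reversal measured ClpP activation: 10 microg/mL B. subtilis ClpP at pH 8 with the FRET-FV decapeptide, read at 430 nm after 320 nm excitation. The 20-min minus 0-min signal was scaled between DMSO/no-enzyme wells and ADEP (5.8 microM final).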
# DT40 TDP1 no CPT: qHTS for Inhibitors of human tyrosyl-DNA phosphodiesterase 1 (TDP1): qHTS in cells in absence of CPT; DT40 Tdp1-/- hTDP1 cells, no CPT, ATP luminescence, 48 h; Potency, µM (titrated, usually from 46.2 µM), for the others: at the top dose activity change, negative = growth inhibition, actives largely listed as inhibitors; 15% of 420,000 active; note: potency is the fitted concentration of half-maximal effect; % is set by controls: 0 for no effect and ±100 for the full control effect; nearly all actives have a fitted effect of over 55% in size
#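 DT40 Tdp1-/-;hTDP1 cells, no CPT (DMSO vehicle only), 400 cells/well; compounds pin-transferred; ≥48 hr, 37 °C; CellTiter-Glo 30 min RT dark, luminescence read.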
# DT40 TDP1 CPT: qHTS for Inhibitors of human tyrosyl-DNA phosphodiesterase 1 (TDP1): qHTS in cells in presence of CPT | 12% of 420,000 active | Potency, µM (titrated, usually from 46.2 µM), for the others: at the highest dose activity change, negative = growth inhibition, actives largely listed as inhibitors | chicken DT40 Tdp1-/-;hTDP1 cells + 20 nM CPT, ATP luminescence, 48 h; note: potency is the fitted concentration of half-maximal effect; % is set by controls: 0 for no effect and ±100 for the full control effect; nearly all actives have a fitted effect of over 55% in size
#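 Chicken DT40 Tdp1-/- cells stably complemented with human TDP1 were seeded at 400 cells/well in medium containing 20 nM camptothecin, exposed to pin-transferred compounds, and grown at 37 °C for at least 48 hr. Viability was read as ATP luminescence.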
# DRD3 antagonist: qHTS of D3 Dopamine Receptor Antagonist: qHTS; D(3) dopamine receptor (Homo sapiens), P35462; D3R cells, DiscoveRx beta-arrestin luminescence, antagonist mode; hits give low values; max response, negative = inhibition, %; 2.5% of 360,000 active; AID 652054, 2013; in the data active = max response below about -50%; inconclusive = no clear call, values can overlap the other calls; note: % is set by controls: 0 for no effect and ±100 for the full control effect
# Target sequence (P35462 whole entry, looked up): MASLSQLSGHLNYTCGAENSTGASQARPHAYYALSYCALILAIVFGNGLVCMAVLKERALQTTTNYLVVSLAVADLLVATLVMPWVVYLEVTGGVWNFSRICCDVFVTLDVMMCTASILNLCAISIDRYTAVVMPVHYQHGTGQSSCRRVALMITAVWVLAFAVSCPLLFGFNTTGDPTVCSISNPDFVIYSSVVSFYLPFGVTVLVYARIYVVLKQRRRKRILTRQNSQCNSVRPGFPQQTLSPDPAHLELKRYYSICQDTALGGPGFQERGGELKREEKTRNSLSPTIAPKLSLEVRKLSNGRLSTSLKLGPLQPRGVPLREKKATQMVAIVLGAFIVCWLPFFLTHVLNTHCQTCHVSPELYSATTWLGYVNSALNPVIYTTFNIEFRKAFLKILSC
#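 Cells expressing the human receptor were seeded at 1500 cells/well, incubated overnight at 37 degrees C in 5% CO2, then exposed to library compounds with dopamine controls for 90 minutes at 37 degrees C before luminescent detection.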
# IL1B secr inh: qHTS for Inhibitors of Inflammasome Signaling: IL-1-beta AlphaLISA Primary Screen; 4.7% of 360,000 active; THP-1 LPS/ATP IL-1B secretion, AlphaLISA, 16 h; hits give low values; activity change, % at 57.5 µM; AID 743279, 2014; in the data active = activity change below about -50%; inconclusive = mostly about -30% to -49%; note: % is set by controls: 0 for no effect and ±100 for the full control effect
#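 Secreted IL-1B measured by AlphaLISA bead assay after 16 h compound exposure of THP-1 cells; compounds (final up to 57.5 uM) added 1 h before LPS (250 ng/mL) and ATP (1.25 mM) stimulation; lower signal means less secretion.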
# D3 ag: qHTS of D3 Dopamine Receptor Agonist: qHTS; D3R DiscoveRx beta-arrestin cells, luminescence, 90 min; D(3) dopamine receptor (Homo sapiens), P35462; 0.58% of 410,000 active; AID 652048, 2013; max activation, %; in the data active = max activation above about 30%; note: 0% is about no effect
#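 Agonist-mode cell screen: cells plated at 1500/well and incubated overnight at 37 °C, then exposed to library compounds for 90 min at 37 °C. Detection reagent was added for 30–60 min at room temperature, and luminescence was read.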
# * hit, by the source's call; ? = inconclusive; nt = no result given; ! = not active in a repeat; [ ] = remark or other dose. Unless noted, calls come from the whole dose curve; as a rule, active = well fitted inhibition curve with a large enough effect; inconclusive = small, poorly fitted or top-dose-only effect; inactive = flat fitted curve, though single readings scatter.
SMILES,ClpP mod,DT40 TDP1 no CPT,DT40 TDP1 CPT,DRD3 antagonist,IL1B secr inh,D3 ag
CC(=O)c1cccc(NC(=O)Nc2cccs2)c1,-4%,?,16µM*,-51*,0,-11
COc1cccc(CNC(=O)CCNS(=O)(=O)c2ccc3c(c2)CC(C)N3C(C)=O)c1 (stereo not drawn),1%,?,?,-2,-23,0
NC(=O)c1ccccc1NCC(=O)c1ccc(F)cc1,nt,-21%,-28%,-17,39,-14
c1ccc(-c2nc3c4ccccc4ccn3c2CN2CCOCC2)cc1,3%,18µM*,10µM*,3,-11,0
CCOC(=O)COc1cccc2c(=O)n(CC(=O)NCc3ccc(F)cc3)ccc12,-8%,0.52µM*,0.58µM*,?,45,-21
CCSc1ccccc1C(=O)N1CCN(c2nc3ccccc3s2)CC1,1%,15µM*,?,nt,nt,-9
Cc1cc(C)c2cc(C(=O)N3CCC(C(=O)c4ccc(F)cc4)CC3)[nH]c2c1,-3%,21µM*,?,13,?,-8
Cc1cccc(N2CCN(C(=O)NCc3ccc(Cl)cc3)CC2)c1,-1%,21µM*,?,22,-6,-18
COc1cccc(NC(=O)CSc2nccn2-c2cccc(OC)c2)c1,-4%,?,?,-12,-13,-8
COc1ccccc1Nc1sc(C(=O)c2ccc(C)cc2C)c(N)c1S(=O)(=O)c1ccccc1,-20%,nt,nt,nt,nt,-10
Cc1cc(NS(C)(=O)=O)c(=O)n(Cc2cccc(C(F)(F)F)c2)c1,4%,-19%,-19%,10,-7,2
CCC(C)[C@H](N)C(=O)N[C@H]1CCC2C3CC=C4C[C@@H](O)CC[C@]4(C)C3CC[C@@]21C (stereo partly drawn),-1%,?,?,85,-111*,7
CC(=O)C1C(=O)C=C(c2ccco2)CC1c1ccccc1 (stereo not drawn),2%,18µM*,?,-1,-3,1
CSc1ncccc1C(=O)OCC(=O)NC1CC1,-1%,-1%,0%,-4,8,2
CCCOc1ccc(C(=O)CCC(=O)NNC(=O)c2ccncc2)cc1,-2%,8%,7%,8,13,2
Cc1ccc([C@H]2C[C@@H](O)[C@H](n3cc(C4CC4)nn3)CN2CC2CCCCC2)cc1,0%,18µM*,?,-19,-4,0
CCOCCCNC(=S)N(CCCN(C)C)Cc1cc2cc3c(cc2[nH]c1=O)OCCO3,4%,5%,-17%,12,?,2
COC(=O)c1c(-c2ccsc2)sc2ccc(-c3cc(OC)c(OC)c(OC)c3)cc12,-6%,9.2µM*,?,49,1,53*
O=C(Nc1cccc(F)c1)Nc1nnc([C@@H]2O[C@H](CO)[C@@H](O)[C@H]2O)s1,2%,-8%,-13%,-3,29,-7
Cc1cc(C)nc(N2CCN(c3ccc(F)cc3)CC2)n1,0%,3%,-20%,1,9,4
CC(C)N(C(=O)[C@H]1C[C@H](CC(=O)NCCCn2ccnc2)C(=O)N2CCc3c([nH]c4ccc(Cl)cc34)[C@]12C)C(C)C,1%,18µM*,?,?,?,-10
C=C1CCC(O)C2(C)CCC3C(C)C(=O)OC3C12O (stereo not drawn),nt,21%,31%,-2,19,5
OC(c1ccccc1)c1ncc(-c2cccc(C(F)(F)F)c2)[nH]1 (stereo not drawn),5%,?,?,4,3,2
COCCn1c(=N)c(C(=O)NC(C)c2ccccc2)cc2c(=O)n3cc(C)ccc3nc21 (stereo not drawn),4%,-10%,9%,nt,nt,4
CCOC(=O)c1c(S(=O)(=O)NCC(=O)N2CCN(c3ccccc3)CC2)c(C)n(C)c1C,2%,5%,7%,1,?,0
SMILES,ClpP mod,DT40 TDP1 no CPT,DT40 TDP1 CPT,DRD3 antagonist,IL1B secr inh,D3 ag
Cc1cccc(COC[C@H](CC(C)C)N2CCN(C(=O)c3ccc(C(C)(C)C)cc3)CCC2=O)c1,4%,?,?,69,-70*,7
Cc1ccc(C)c(N2CCN(C(=O)NCc3noc4ccccc34)CC2)c1,0%,?,?,nt,nt,7
C[C@@H]1CN([C@@H](C)CO)C(=O)CCCn2nncc2CO[C@H]1CN(C)S(=O)(=O)c1ccccc1C#N,-1%,-20%,-9%,-15,30,-8
CCC(CC)C(=O)Nc1cccc(C(=O)Nc2ccc(S(N)(=O)=O)cc2)c1,nt,-11%,-6%,6,9,7
O=c1[nH]c(=O)n(Cc2ccco2)c2c1C(C(F)(F)F)(C(F)(F)F)N=C(CCc1ccccc1)N2,19%,?,18µM*,20,?,21
O=S(=O)(c1cccc(C(F)(F)F)c1)N(CCCN1CCOCC1)Cc1cccs1,0%,-26%,-25%,-80*!,-11,-19
c1ccc2nc3c(cc2c1)CCCCC3,2%,13µM*,18µM*,10,15,-8
CCOCc1nc(N)nc(N)c1-c1cccc(Cl)c1,-1%,7.3µM*,8.2µM*,58,11,-2
O=C(Nc1ccn(CCCNCc2cccc3ccccc23)c(=O)n1)OCc1ccccc1,0%,?,?,-51*,-62*,-14
COc1cc2c(cc1OC)C(CC(=O)O)N(C(=O)CC1CCCC1)CC2 (stereo not drawn),nt,-10%,10%,2,16,6
O=C(c1ccc(NS(=O)(=O)/C=C/c2ccccc2)cc1)N1CCCCC1,nt,12µM*,?,2,-76*,10
O=C(Nc1ccc(S(=O)(=O)N2CCCC2)cc1)c1ccc(Cl)nc1,nt,?,?,8,1,-8
COc1ccc(Nc2cc(C)nc3ncnn23)c(OC)c1,-1%,0%,-1%,6,29,2
Cc1c(N(C)S(=O)(=O)c2ccc(Cl)c(C(=O)NCC(C)(C)N3CCOCC3)c2)c(=O)n(-c2ccccc2)n1C,2%,1%,9%,13,17,4
O=C(CCSc1ccc(Cl)c(Cl)c1)NC12CC3CC(CC(C3)C1)C2,-1%,?,16µM*,-19,-4,-5

# Screening data as filed in PubChem BioAssay.
